Source: PubChem
KKLEB tox – counter-screen for CF NF-kB inhibitors: cytotoxicity; AID 602141; KKLEB CF airway cells viability, ATPlite luminescence, overnight; hits give low values; cells stimulated with P. aeruginosa culture filtrate; activity change (cytotoxicity), % at 5 µM; hit rate 0.36% among 360,000;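 active = corrected activity change at or below -50% at 5 µM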
Mdm2 MdmX PPI – disrupts the human Mdm2-MdmX interaction | SaOS-2 split-luciferase Mdm2/MdmX complementation, luminescence | O15151+Q00987 | hit rate 3% among 330,000 | AID 485346 | inhibition, % at 8 µM;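 active = inhibition of at least 50% at 8 µM in the primary screen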
LGR2 antag – blocks bursicon-induced cAMP signaling via Drosophila LGR2. HEK293 LGR2, CRE-luciferase, bursicon-stimulated, 4 h. inhibition, % at 9.99 µM. hit rate 0.35% among 380,000;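 active = drop in luminescence signal, shown as inhibition above about 50% in the replicate tests, limit read from the data, passing the limit was not always enough; inconclusive = probably only some replicates passing the limit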;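 also: agonist challenge used bursicon conditioned medium at about half maximal strength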
Peg3 prom inh – reduces Peg3 promoter-driven luciferase expression in HeLa; hit rate 1.7% among 360,000; AID 588405; inhibition, % at 20 µM; HeLa PEG-Prom luciferase reporter, luminescence, overnight;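 active = inhibition of at least 50% at 20 µM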
HSP90 inh – inhibitors of HSP90 luciferase refolding in rabbit reticulocyte lysate; luciferase refolding luminescence, 3 h; inhibition, % at 5.6 µM; hit rate 0.91% among 290,000; AID 1789;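 active = inhibition above the screen-wide mean plus 3 SD, computed separately per campaign, cut at about 16% in these data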;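 also: 0% = DMSO wells and 100% = 60 µM geldanamycin wells; inhibitors lower the luminescence because luciferase stays unfolded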
CF NFkB inh – blocks PAF-induced NF-kB reporter in cystic fibrosis cells; inhibition, % at 5 µM; KKLEB NF-kB-GFP reporter, GFP fluorescence overnight; hit rate 0.86% among 360,000; AID 588850;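 active = at least 50% inhibition at 5 µM, scaled per plate between neutral and stimulator controls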;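 also: PAF is a Pseudomonas aeruginosa culture filtrate used as stimulus; plate controls were PAF-stimulated DMSO wells for no effect and unstimulated DMSO wells for full effect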
HSP90 inh confirm – confirmation of HSP90 inhibitors | shares compounds with HSP90 inh | rabbit reticulocyte lysate, luciferase refolding luminescence, 3 h | inhibition, % at 5.9 µM | hit rate 64% among 2,300 | AID 1846; in the data active = inhibition above about 18%;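 also: 0% = vehicle wells and 100% = reference inhibitor wells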
FLuc counter – firefly luciferase inhibition, HSP90 counter-screen; purified native firefly luciferase, luminescence; AID 1847; shares compounds with HSP90 inh; hit rate 48% among 2,300; inhibition, % at 5.9 µM;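 active = inhibition above the mean inhibition of all tested sample wells plus 3 SD, cut at about 10% in these data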;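 also: 0% = DMSO with luciferase and 100% = wells lacking luciferase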
Target sequence (P08659 whole entry, looked up): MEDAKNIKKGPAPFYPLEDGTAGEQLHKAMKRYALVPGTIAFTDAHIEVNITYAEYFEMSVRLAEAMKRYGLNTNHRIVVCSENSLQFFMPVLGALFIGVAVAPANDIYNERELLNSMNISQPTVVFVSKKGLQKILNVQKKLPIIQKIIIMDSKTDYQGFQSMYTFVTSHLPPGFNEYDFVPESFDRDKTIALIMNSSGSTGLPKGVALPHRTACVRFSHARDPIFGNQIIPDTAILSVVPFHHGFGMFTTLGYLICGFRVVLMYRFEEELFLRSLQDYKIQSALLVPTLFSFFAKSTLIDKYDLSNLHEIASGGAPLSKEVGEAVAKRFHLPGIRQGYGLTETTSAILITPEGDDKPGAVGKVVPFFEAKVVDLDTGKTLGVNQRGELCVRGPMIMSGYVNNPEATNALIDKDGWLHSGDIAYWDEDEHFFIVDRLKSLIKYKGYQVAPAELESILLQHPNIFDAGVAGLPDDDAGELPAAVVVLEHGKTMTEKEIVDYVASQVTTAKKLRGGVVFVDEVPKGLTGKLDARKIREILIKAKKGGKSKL
Numbers without * were called inactive; u = inconclusive; x = no result shown. In the library only some 3.6% were active in any assay of this set; here they are far more common.

SMILES	KKLEB tox	Mdm2 MdmX PPI	LGR2 antag	Peg3 prom inh	HSP90 inh	CF NFkB inh	HSP90 inh confirm	FLuc counter
CCCC(=O)Nc1ccc(Cl)c(-c2nc3ncccc3o2)c1	5.3	44.7	-5.7	-2.5	22.9*	-4.0	-7.5	-10.9
Cc1cccc(COC(=O)Nc2ccc(NC(=O)c3ccccc3Cl)cc2)c1	-6.8	5.6	11.4	-5.8	3.0	7.8	x	x
COc1ccc2c3c(n(C)c2c1)[C@H](CO)N(C(=O)NC(C)C)CC31CN(C(=O)NC(C)C)C1	x	x	26.0	x	x	x	x	x
COc1ccc(NC(=S)NNc2ccc(C(=O)O)cc2)cc1	-0.8	9.1	13.2	0.6	21.0*	-5.3	41.9*	38.1*
CCN(CC)c1ccc(/C=C(\C#N)c2ccccn2)cc1	-50.3*	-51.0	x	0.0	21.2*	-10.6	69.6*	60.5*
CCC(=O)N(C)C[C@@H]1Oc2ncc(-c3ccc(C#N)cc3)cc2C(=O)N([C@@H](C)CO)C[C@@H]1C	x	x	0.1	x	x	x	x	x
O=C(N/C(=C\c1cccs1)C(=O)N1CCCCCC1)c1ccccc1	15.0	12.5	-10.0	-8.4	31.2*	-0.9	-1.0	-20.5
COc1ccc(CC(N)c2csc(NC(=O)c3ccccc3OC)n2)cc1 (configuration not stated)	-0.4	x	-2.9	12.7	x	6.1	x	x
CCNC(=O)[C@@H]1[C@@H](CO)[C@@H]2Cn3c(ccc(-c4cccc(F)c4)c3=O)[C@H]1N2C(=O)c1ccccn1	x	x	3.7	x	x	x	x	x
CN1C(=O)c2cc(NC(=O)Cc3cccs3)ccc2OC[C@H]2O[C@@H](CC(=O)NCc3ccc(-c4ccccc4)cc3)CC[C@H]21	x	x	11.5	x	x	x	x	x
COc1ccc(N2C(=O)c3ccccc3NC23CCCC3)cc1	-14.1	3.1	-6.4	-152.4	19.4*	6.2	2.2	-5.8
COc1cc(C(=O)NN=C2c3ccccc3-c3ccccc32)cc(OC)c1OC	x	x	-3.5	x	x	x	x	x
CSc1ccccc1NC(=O)Nc1ccc(Cl)cc1	-2.2	-43.3	-20.1	-182.3	3.6	-25.2	x	x
O=C(O)CCCCCn1c(SCC(=O)N2CCCC2)nc2ccsc2c1=O	4.1	14.7	6.8	15.7	63.5*	-1.6	4.7	-3.8
COc1cccc(C(=O)Nc2ccc3c(c2)C(=O)N(C)[C@@H]2CC[C@H](CC(=O)NCc4ccccc4F)O[C@@H]2CO3)c1	x	x	-17.1	x	x	x	x	x
O=C(Nc1ccc2[nH]ccc2c1)c1ccccc1	-9.8	-36.7	-15.7	-148.5	44.2*	-15.9	56.4*	29.5*
c1ccc(-c2nnc(-c3ccccn3)s2)nc1	2.6	-11.0	60.4*	-38.3	35.0*	-12.9	64.2*	44.3*
CC1(C)Cc2ccccc2-c2nnc(-c3ccc4ccccc4n3)n21	-1.7	5.9	x	-7.4	-0.1	-0.3	x	x
CN1[C@H](C(=O)NCC2CCCCC2)[C@@H](CO)[C@@H]2Cn3c(cccc3=O)[C@@H]21	x	x	3.0	x	x	x	x	x
Cc1noc(C)c1S(=O)(=O)N(C)C[C@@H]1Oc2ccc(N(C)C)cc2CC(=O)N([C@@H](C)CO)C[C@H]1C	x	x	3.2	x	x	x	x	x
CC1=NN(c2ccc(C)cc2C)C(=O)C1C(c1ccccc1O)C1C(=O)N(c2ccc(C)cc2C)N=C1C (configuration not stated)	2.5	35.5	26.7	18.1	4.2	-14.9	x	x
Cc1noc(C)c1S(=O)(=O)N(C)C[C@@H]1OCCCC[C@H](C)Oc2ccc(NC(=O)Cc3ccccc3)cc2C(=O)N([C@@H](C)CO)C[C@H]1C	x	x	-1.7	x	x	x	x	x
C[C@@H]1CN([C@H](C)CO)C(=O)c2cc(NC(=O)NC3CCCCC3)ccc2O[C@@H](C)CCCCO[C@@H]1CN(C)S(=O)(=O)c1ccc(Cl)cc1	x	x	4.8	x	x	x	x	x
O=c1oc2ccc(Cl)cc2nc1/C=C(\O)c1cccs1	-0.6	22.8	-42.1	-15.8	62.7*	-2.9	78.6*	-10.9
C[C@@H]1CCCCO[C@H](CN(C)C(=O)Nc2ccc(F)cc2)[C@H](C)CN([C@@H](C)CO)C(=O)c2cc(NC(=O)C3CCCCC3)ccc2O1	x	x	4.7	x	x	x	x	x
SMILES	KKLEB tox	Mdm2 MdmX PPI	LGR2 antag	Peg3 prom inh	HSP90 inh	CF NFkB inh	HSP90 inh confirm	FLuc counter
COc1ccc(C(=O)Nn2c(SCC(=O)NC3CCCC3)nc3ccccc3c2=O)cc1	17.1	36.4	x	-30.9	71.6*	-1.8	52.5*	48.9*
COc1ccc2c(=O)c(Oc3ccc(C(=O)O)cc3)c(C(F)(F)F)oc2c1	0.3	-69.2	19.4	-41.7	71.8*	1.8	7.4	-7.2
COc1ccc(-c2cc(=O)c3c(O)c(OC)c(O)cc3o2)cc1	-4.2	-99.0	47.2	-108.9	20.3*	-8.8	45.9*	40.6*
COC(=O)c1ccc2nc(-c3ccc4c(c3)OCO4)cn2c1	-34.6	37.3	82.9*	-2.4	17.5*	-14.8	72.7*	65.3*
C(=C\c1ccc2ccccc2n1)/c1ccccc1	-43.3	-83.6	93.9*	-4.4	35.1*	-26.0	83.4*	77.1*
O=C(O)c1cc(N/N=C/C=C/c2ccccc2)ccc1Cl	-8.2	-116.1	-129.1	-230.4	27.2*	14.2	36.7*	-7.6
CC(NC(=O)COc1cccnc1[N+](=O)[O-])c1ccc(F)cc1 (configuration not stated)	13.1	-13.4	12.2	7.6	30.4*	10.7	2.7	-5.7
COc1cc(/C(C)=N/Nc2ccc(C(=O)O)cc2)cc(OC)c1OC	7.2	30.8	-16.9	-82.7	24.8*	10.0	43.2*	34.2*
CC(C)(C)C(=O)Nc1ccc(-c2cn3ccsc3n2)cc1	-20.3	-109.1	x	-21.2	29.0*	-13.5	48.8*	32.6*
CN(C)c1ccc(CNc2nc3ccccc3s2)cc1	x	-30.1	x	x	48.3*	x	72.6*	57.2*
CC(C)C(=O)O/N=C(\N)c1ccccn1	2.4	-4.9	-0.8	-23.1	-6.9	-6.3	x	x
COCC(C)n1c(SCC(=O)NC2CCCCC2)nc2ccccc2c1=O (configuration not stated)	-0.6	x	2.6	6.2	x	5.1	x	x
O=C(CN1C(=O)c2ccccc2S1(=O)=O)c1ccc(Cl)cc1Cl	3.3	23.5	102.5*	16.3	88.6*	13.6	91.2*	28.6*
C[C@H]1CN([C@@H](C)CO)C(=O)c2cc(NC(=O)C3CC3)ccc2O[C@@H]1CN(C)Cc1ccc2c(c1)OCO2	x	x	3.5	x	x	x	x	x
C[C@@H]1CCCCO[C@@H](CN(C)S(C)(=O)=O)[C@@H](C)CN([C@H](C)CO)C(=O)c2cc(NS(C)(=O)=O)ccc2O1	x	x	12.4	x	x	x	x	x
CNC[C@@H]1Oc2c(NS(=O)(=O)c3ccc(OC)cc3)cccc2C(=O)N([C@H](C)CO)C[C@H]1C	x	x	5.3	x	x	x	x	x
O=C(O)c1ccc2c3n(nc2c1)-c1ccc(Cl)cc1CO3	x	-16.9	-27.0	x	83.5*	x	74.6*	26.6*
COc1ccc(-c2nc3ccccn3c2Cl)cc1	-31.2	-147.6	16.8	-119.9	23.7*	-17.9	46.7*	30.4*
CN1C(=O)c2cc(NC(=O)C3CC3)ccc2OC[C@@H]2O[C@@H](CC(=O)NC3CCC3)CC[C@H]21	x	x	-14.6	x	x	x	x	x
O=C(O)c1ccc(N/N=C/c2cn(Cc3ccccc3F)c3ccccc23)cc1	-3.2	43.2	-56.8	-83.1	36.4*	28.4	38.5*	32.0*
O=C(Nc1cc(F)ccc1F)N1CC(=O)N2[C@H](C1)[C@H](c1ccc(-c3cccc(F)c3)cc1)[C@@H]2CO	x	x	-19.0	x	x	x	x	x
